Reference: PubChem BioAssay (Tox21)
Several values for one entry are separate records, joined by “and”; a condition that tells them apart may be missing. Equal entries are not always repeated. Results filed as inconclusive are left out. More than one record can exist for a structure, and the calls need not agree. Activity calls are given as the source filed them. Unless noted, calls follow the shape of the dose curve; as a rule, active = well fitted curve in the direction sought with a large enough effect in the repeat runs; inconclusive = weak or mixed curves; inactive = no such curve, though single readings can be large; an effect the other way counts as inactive or inconclusive.

Assays:
[1] = Caspase-3/7 induction in HepG2 cells by small molecules, qHTS assay (AID 1346978); also: nearly all actives have a fitted effect of over 15% in size; also: potency is read from the fitted curve at half-maximal effect
Procedure, shortened: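 Wild-type HepG2 cells, 2,000/well, settled 5 hr at 37 C and 5% CO2, then compound-treated for 17 hr; caspase-3/7 activity read by luminescent Caspase-Glo 3/7 after 30 min at room temperature.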

[2] = Caspase-3/7 induction in CHO-K1 cells by small molecules, qHTS cell viability counter screen (AID 1346979); also: nearly all actives have a fitted effect of over 35% in size; also: potency is read from the fitted curve at half-maximal effect
Procedure, shortened: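 In the same wells as the caspase read, viability of compound-treated wild-type CHO-K1 cells was assessed using CellTiter-Fluor, added after 16hr at 37C and measured by fluorescence following 1hr further incubation.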

[3] = Caspase-3/7 induction in HepG2 cells by small molecules, qHTS cell viability counter screen (AID 1346981); also: nearly all actives have a fitted effect of over 30% in size; also: potency is read from the fitted curve at half-maximal effect
Procedure, shortened: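 CellTiter-Fluor fluorescence measured viability in the same wells used for Caspase-Glo 3/7. HepG2 (wild type) at 2,000 cells/well were pre-incubated 5 hr, dosed, and given reagent at 16 hr, with 1 hr further at 37C.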

[4] = molecular target: Nuclear receptor subfamily 1 group I member 2 (Homo sapiens) (UniProt O75469); test: Human pregnane X receptor (PXR) small molecule agonists, qHTS assay (AID 1346982); also: nearly all actives have a fitted effect of over 35% in size; also: potency is read from the fitted curve at half-maximal effect
Procedure, shortened: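 Agonist mode: luminescence from ONE-Glo after 24 h compound exposure at 37C in HepG2 cells carrying hPXR-responsive CYP3A4 luciferase, plated in charcoal-stripped serum medium 5 h beforehand.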

[5] = molecular target: Acetylcholinesterase (Homo sapiens) (UniProt P22303); test: Acetylcholinesterase (AChE) small molecule antagonists: colormetric cell-based qHTS assay (AID 1347395; calls by dose curve; also: nearly all actives have a fitted effect of over 30% in size; also: potency is read from the fitted curve at half-maximal effect)
Procedure, shortened: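 Endogenous AChE of human neuroblastoma SH-SY5Y cells was measured with an Ellman-type DTNB/acetylthiocholine mix. Compound pretreatment lasted 30 min at 37 C; substrate reaction ran 90 min at 37 C.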

[6] = molecular target: Acetylcholinesterase (Homo sapiens) (UniProt P22303); test: Acetylcholinesterase (AChE) small molecule antagonists: enzyme-based qHTS assay (AID 1347397; calls by dose curve; also: nearly all actives have a fitted effect of over 55% in size); details: Potency: AChE enzyme activity inhibition
Procedure, shortened: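 Colorimetric DTNB read-out of thiocholine released from acetylthiocholine by recombinant human AChE (50 mU/mL as dispensed). Compounds were preincubated 30 min at RT before substrate/DTNB addition, with a 10 min RT reaction.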

[7] = molecular target: Acetylcholinesterase (Homo sapiens) (UniProt P22303); test: Acetylcholinesterase (AChE) small molecule antagonists: fluorescence cell-based qHTS assay (AID 1347398; calls by dose curve; also: nearly all actives have a fitted effect of over 50% in size; also: potency is read from the fitted curve at half-maximal effect); details: Potency: AChE activity
Procedure, shortened: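 SH-SY5Y, 2,000 cells/well, attached overnight; cmpd 30 min 37 C; acetylthiocholine/Thiolite Green cocktail 40 min RT; fluorescence Ex/Em 490/520 nm.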

[8] = molecular target: Cytochrome P450 2D6 (Homo sapiens) (UniProt P10635); test: Cytochrome P450 Family 2 Subfamily D Member 6 (CYP2D6) small molecule antagonists: luciferase reporter qHTS assay (AID 1671196); also: nearly all actives have a fitted effect of over 50% in size; also: potency is read from the fitted curve at half-maximal effect
Procedure, shortened: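 CYP2D6 activity was followed as luminescence from its luciferin product after a 1 h NADPH-driven reaction at room temperature. Enzyme-substrate mix and compound were pre-incubated for 10 min, and the signal was read 20 min after adding detection reagent.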

[9] = molecular target: Cytochrome P450 2C19 (Homo sapiens) (UniProt P33261); test: Cytochrome P450 Family 2 Subfamily C Member 19 (CYP2C19) small molecule antagonists: luciferase reporter qHTS assay (AID 1671197); also: nearly all actives have a fitted effect of over 65% in size; also: potency is read from the fitted curve at half-maximal effect
Procedure, shortened: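 P450-Glo CYP2C19 system: enzyme-substrate mix with compound 10 min at room temperature, then NADPH regeneration solution, 1 h at 37C. Proluciferin-to-luciferin conversion detected by luminescence after 20 min with detection reagent; ketoconazole as positive control.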

[10] = molecular target: Cytochrome P450 2C9 (Homo sapiens) (UniProt P11712); test: Cytochrome P450 Family 2 Subfamily C Member 9 (CYP2C9) small molecule antagonists: luciferase reporter qHTS assay (AID 1671198); also: nearly all actives have a fitted effect of over 50% in size; also: potency is read from the fitted curve at half-maximal effect
Procedure, shortened: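 P450-Glo proluciferin substrate with CYP2C9 enzyme; 10 min RT preincubation, then NADPH regeneration 1 h at 37C; luciferin detection reagent 20 min RT, luminescence in relative luminescence units.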

[11] = molecular target: Voltage-gated inwardly rectifying potassium channel KCNH2 (Homo sapiens) (UniProt Q12809); test: Human Ether-a-go-go-Related Gene (hERG) channel small molecule antagonists: fluorescence cell-based qHTS assay (AID 1671200);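 also: hERG-expressing U2OS cells given a thallium stimulus after FluxOR II dye loading; series mostly up to about 77 µM; nearly all actives have a fitted effect of over 50% in size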
Procedure, shortened: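 Quantitative HTS in hERG-U2OS cells: thallium entry through the channel reports activity, read as continuous 480/540 nm fluorescence over 2 min after stimulus addition.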

[12] = molecular target: Cytochrome P450 3A4 (Homo sapiens) (UniProt P08684); test: Cytochrome P450 Family 3 Subfamily A Member 4 (CYP3A4) small molecule antagonists: luciferase reporter qHTS assay (AID 1671201); also: nearly all actives have a fitted effect of over 50% in size; also: potency is read from the fitted curve at half-maximal effect
Procedure, shortened: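 Inhibition of CYP3A4 is measured as loss of light: the enzyme converts a proluciferin substrate to luciferin, detected luminescently. Reaction ran 1 h at room temperature with NADPH regeneration after a 10 min compound preincubation.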

[13] = molecular target: Acetylcholinesterase (Homo sapiens) (UniProt P22303); test: Acetylcholinesterase (AChE) small molecule antagonists: enzyme-based qHTS assay with human liver microsomes (AID 1347399; calls by dose curve; also: nearly all actives have a fitted effect of over 60% in size); details: Potency: qHTS inhibition
Procedure, shortened: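 Recombinant human AChE (50 mU/mL in the enzyme mix) and human liver microsomes (0.25 mg/mL final) were preincubated with compound and NADPH (0.25 mg/mL final) for 30 min at 37 C. Acetylthiocholine/DTNB was then added; thiocholine was read colorimetrically after 10 min at room temperature.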

[14] = molecular target: Cytochrome P450 1A2 (Homo sapiens) (UniProt P05177); test: Cytochrome P450 Family 1 Subfamily A Member 2 (CYP1A2) small molecule antagonists: luciferase reporter qHTS assay (AID 1671199); also: nearly all actives have a fitted effect of over 50% in size; also: potency is read from the fitted curve at half-maximal effect
Procedure, shortened: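 Luminescence from luciferin formed by CYP1A2 from a proluciferin substrate, read 20 min after detection reagent. Compound was pre-incubated 10 min with enzyme-substrate, and reaction started with NADPH regeneration solution for 1 h at room temperature; furafylline control.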

[15] = Caspase-3/7 induction in CHO-K1 cells by small molecules, qHTS assay (AID 1346980); also: nearly all actives have a fitted effect of over 15% in size
Procedure, shortened: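 Wild-type CHO-K1 cells exposed to compounds for 17hr at 37 C, 5% CO2. Caspase-3/7 activity then measured by Caspase-Glo 3/7 luminescence after 30min at room temperature.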

[16] = molecular target: Nuclear receptor subfamily 1 group I member 2 (Rattus norvegicus) (UniProt Q9R1A7); test: Rat pregnane X receptor (rPXR) activation by small molecules, qHTS assay (AID 1346983); details: rPXR luciferase reporter cells, One-Glo luminescence, 24 h; stronger effect = higher value; also: nearly all actives have a fitted effect of over 20% in size
Procedure, shortened: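 Cell-based rPXR activation assay: rPXR cells, 2,000 per well, rested 5hr at 37 C, then exposed to compounds in DMSO for 24 hr at 37 C. Luciferase activity read by One-Glo luminescence after 30 min at room temperature.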

[17] = molecular target: Nuclear receptor subfamily 1 group I member 2 (Homo sapiens) (UniProt O75469); test: CYP3A4 induction through human pregnane X receptor (PXR) by small molecules, qHTS assay (AID 1346984); also: nearly all actives have a fitted effect of over 40% in size
Procedure, shortened: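 Read-out is luminescence after One-Glo addition, following a 3 hr, 37C incubation with Luciferin-IPA CYP3A4 substrate (3uM final). Before that, compounds were on DPX-2 cells (HepG2 co-transfected with PXR element plus CYP3A4-promoter luciferase) for 24 hr at 37C.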

[18] = molecular target: Nuclear receptor subfamily 1 group I member 2 (Homo sapiens) (UniProt O75469); test: Human pregnane X receptor (PXR) activation by small molecules, qHTS assay (AID 1346985); also: nearly all actives have a fitted effect of over 40% in size
Procedure, shortened: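 DPX-2 cells (HepG2 co-transfected with a PXR response element and a CYP3A4-promoter luciferase construct) were seeded at 2,000 per well, rested 5 hr at 37C, then exposed to DMSO-dissolved compounds for 24 hr. Activation was read as luciferase luminescence.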
% is scaled to controls: 0 for no effect and ±100 for the full control effect.

Sequence of Acetylcholinesterase (Homo sapiens) (P22303 whole entry, looked up): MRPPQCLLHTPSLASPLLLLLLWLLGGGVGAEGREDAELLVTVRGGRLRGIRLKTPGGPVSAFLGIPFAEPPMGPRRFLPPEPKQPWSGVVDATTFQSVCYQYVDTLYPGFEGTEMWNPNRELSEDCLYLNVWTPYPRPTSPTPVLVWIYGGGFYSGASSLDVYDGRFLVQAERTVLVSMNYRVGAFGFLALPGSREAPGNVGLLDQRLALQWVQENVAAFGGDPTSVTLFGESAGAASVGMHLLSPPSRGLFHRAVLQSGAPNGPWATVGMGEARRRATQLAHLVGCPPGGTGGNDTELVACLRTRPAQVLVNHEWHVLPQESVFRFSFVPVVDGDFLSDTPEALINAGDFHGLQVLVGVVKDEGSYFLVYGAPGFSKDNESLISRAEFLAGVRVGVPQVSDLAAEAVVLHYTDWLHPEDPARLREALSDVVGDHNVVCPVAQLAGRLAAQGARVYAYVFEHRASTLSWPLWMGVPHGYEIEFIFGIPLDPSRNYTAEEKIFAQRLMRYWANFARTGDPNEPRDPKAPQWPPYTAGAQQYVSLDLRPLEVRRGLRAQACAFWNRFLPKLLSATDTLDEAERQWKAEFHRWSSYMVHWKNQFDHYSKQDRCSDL
Sequence of Nuclear receptor subfamily 1 group I member 2 (Homo sapiens) (O75469 whole entry, looked up): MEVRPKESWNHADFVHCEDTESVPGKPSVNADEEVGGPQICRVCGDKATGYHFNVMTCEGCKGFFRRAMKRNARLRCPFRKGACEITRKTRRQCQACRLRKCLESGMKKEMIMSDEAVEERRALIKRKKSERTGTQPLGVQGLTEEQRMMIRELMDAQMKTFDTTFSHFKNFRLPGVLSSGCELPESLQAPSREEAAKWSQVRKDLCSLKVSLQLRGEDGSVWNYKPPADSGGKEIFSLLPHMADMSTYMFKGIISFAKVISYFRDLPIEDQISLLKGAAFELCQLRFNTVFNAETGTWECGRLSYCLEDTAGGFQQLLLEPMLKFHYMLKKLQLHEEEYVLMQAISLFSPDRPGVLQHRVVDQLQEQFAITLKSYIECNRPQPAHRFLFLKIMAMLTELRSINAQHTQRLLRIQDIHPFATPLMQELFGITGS
Sequence of Cytochrome P450 2C19 (Homo sapiens) (P33261 whole entry, looked up): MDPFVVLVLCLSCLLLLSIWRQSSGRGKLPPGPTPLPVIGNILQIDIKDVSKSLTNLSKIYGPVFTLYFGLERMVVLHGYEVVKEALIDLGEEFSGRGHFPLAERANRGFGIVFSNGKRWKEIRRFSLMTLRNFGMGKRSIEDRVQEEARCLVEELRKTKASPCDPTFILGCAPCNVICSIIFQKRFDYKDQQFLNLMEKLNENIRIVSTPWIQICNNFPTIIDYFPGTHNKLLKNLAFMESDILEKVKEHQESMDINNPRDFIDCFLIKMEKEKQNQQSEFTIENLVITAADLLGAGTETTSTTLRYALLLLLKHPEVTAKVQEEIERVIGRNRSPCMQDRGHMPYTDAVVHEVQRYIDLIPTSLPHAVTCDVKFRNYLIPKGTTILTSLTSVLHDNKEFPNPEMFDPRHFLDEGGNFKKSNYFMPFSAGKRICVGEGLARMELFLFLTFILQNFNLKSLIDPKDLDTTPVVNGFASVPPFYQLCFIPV
Sequence of Cytochrome P450 3A4 (Homo sapiens) (P08684 whole entry, looked up): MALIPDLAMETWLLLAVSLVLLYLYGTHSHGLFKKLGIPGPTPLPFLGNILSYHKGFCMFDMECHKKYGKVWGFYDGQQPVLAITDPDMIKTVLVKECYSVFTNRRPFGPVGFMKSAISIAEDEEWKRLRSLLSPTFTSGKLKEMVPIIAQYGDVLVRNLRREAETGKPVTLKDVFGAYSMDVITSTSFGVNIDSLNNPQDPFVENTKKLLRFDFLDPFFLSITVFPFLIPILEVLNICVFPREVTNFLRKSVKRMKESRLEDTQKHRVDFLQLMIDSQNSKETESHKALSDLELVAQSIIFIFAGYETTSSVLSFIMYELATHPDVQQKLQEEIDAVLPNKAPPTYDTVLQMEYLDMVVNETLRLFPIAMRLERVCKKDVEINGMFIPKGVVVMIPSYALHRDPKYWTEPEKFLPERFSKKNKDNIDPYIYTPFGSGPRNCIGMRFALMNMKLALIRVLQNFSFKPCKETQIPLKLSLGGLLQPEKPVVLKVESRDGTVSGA
Sequence of Cytochrome P450 1A2 (Homo sapiens) (P05177 whole entry, looked up): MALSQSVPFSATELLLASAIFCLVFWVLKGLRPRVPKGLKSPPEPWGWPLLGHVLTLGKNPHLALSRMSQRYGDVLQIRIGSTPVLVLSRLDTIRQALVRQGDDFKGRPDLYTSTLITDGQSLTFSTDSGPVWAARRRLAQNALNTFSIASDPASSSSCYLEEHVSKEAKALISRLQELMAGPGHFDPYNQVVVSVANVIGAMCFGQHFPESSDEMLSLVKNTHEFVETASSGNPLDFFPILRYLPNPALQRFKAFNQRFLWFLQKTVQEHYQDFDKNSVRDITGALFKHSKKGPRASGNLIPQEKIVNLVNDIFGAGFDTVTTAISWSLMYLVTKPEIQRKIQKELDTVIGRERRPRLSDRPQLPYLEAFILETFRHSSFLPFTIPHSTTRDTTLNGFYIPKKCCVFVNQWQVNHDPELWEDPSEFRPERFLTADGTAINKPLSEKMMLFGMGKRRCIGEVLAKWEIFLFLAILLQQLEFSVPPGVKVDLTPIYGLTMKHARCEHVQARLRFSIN
Sequence of Voltage-gated inwardly rectifying potassium channel KCNH2 (Homo sapiens) (Q12809 whole entry, looked up): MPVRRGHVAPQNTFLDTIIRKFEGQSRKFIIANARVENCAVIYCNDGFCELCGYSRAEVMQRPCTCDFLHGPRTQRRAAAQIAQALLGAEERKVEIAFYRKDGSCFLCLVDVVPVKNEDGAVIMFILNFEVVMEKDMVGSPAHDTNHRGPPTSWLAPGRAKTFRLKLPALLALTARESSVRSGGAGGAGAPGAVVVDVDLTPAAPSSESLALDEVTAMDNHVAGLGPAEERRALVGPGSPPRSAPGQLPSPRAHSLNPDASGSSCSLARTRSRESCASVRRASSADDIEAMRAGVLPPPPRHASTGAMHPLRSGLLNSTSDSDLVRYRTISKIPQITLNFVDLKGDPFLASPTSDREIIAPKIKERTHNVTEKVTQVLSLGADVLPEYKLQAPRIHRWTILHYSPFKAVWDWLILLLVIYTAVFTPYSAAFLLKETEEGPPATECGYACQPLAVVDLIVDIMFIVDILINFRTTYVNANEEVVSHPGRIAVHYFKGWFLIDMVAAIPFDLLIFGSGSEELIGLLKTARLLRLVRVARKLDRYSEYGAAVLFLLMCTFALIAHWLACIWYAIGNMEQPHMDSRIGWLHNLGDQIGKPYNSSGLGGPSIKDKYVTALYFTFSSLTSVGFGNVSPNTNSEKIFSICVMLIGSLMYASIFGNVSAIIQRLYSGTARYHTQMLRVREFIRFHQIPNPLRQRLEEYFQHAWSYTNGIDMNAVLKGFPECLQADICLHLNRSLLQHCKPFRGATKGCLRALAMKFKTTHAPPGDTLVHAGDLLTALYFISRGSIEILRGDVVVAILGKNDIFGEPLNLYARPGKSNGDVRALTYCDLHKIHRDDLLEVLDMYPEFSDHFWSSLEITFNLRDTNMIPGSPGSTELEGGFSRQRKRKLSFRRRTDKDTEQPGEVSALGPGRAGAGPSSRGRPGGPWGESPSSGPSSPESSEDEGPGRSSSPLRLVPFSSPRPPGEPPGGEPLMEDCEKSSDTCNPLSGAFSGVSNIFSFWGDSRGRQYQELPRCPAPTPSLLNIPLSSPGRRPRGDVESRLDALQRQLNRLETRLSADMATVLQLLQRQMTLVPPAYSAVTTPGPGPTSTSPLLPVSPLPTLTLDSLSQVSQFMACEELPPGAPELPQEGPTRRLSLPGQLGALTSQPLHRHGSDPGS
Sequence of Cytochrome P450 2D6 (Homo sapiens) (P10635 whole entry, looked up): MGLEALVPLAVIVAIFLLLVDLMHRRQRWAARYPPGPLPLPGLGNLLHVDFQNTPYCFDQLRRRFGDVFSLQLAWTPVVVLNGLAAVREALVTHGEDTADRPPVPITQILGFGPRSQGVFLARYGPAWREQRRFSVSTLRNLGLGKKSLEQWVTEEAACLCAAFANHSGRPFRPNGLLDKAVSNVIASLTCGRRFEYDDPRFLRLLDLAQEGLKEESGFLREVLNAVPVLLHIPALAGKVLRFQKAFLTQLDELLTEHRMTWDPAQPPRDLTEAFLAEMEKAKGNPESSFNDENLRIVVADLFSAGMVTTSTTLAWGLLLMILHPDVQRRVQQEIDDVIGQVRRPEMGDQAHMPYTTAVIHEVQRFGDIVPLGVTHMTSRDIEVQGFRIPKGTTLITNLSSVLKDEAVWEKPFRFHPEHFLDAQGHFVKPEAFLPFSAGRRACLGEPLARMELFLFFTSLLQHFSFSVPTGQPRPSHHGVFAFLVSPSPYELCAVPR
Sequence of Cytochrome P450 2C9 (Homo sapiens) (P11712 whole entry, looked up): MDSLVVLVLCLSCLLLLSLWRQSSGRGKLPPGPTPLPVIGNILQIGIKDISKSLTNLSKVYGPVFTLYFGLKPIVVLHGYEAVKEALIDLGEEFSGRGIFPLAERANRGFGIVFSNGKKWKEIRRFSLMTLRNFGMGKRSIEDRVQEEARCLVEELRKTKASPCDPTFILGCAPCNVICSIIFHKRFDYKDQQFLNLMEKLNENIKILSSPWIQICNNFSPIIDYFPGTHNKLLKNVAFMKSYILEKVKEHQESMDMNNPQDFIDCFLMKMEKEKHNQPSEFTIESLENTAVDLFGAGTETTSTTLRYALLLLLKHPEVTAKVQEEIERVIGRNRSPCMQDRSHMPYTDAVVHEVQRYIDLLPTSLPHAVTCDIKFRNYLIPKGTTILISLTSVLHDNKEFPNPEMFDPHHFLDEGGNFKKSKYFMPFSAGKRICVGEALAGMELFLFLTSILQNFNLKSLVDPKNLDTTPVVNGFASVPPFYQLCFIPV

CC(C)(C)c1ccccc1O
inactive: Potency [1] | Potency [2] | Potency [3] | Potency [4] | Potency [5] | Potency [6] | Potency [7] | Potency [8] | Potency [9] | Potency [10] | Potency [11] | Potency [12]

CCC(CC)Nc1c([N+](=O)[O-])cc(C)c(C)c1[N+](=O)[O-]
active: Potency [9] 36.1 µM and 10 µM | Potency [10] 32.1 µM and 25.2 µM | Potency [14] 28.6 µM and 17.8 µM
inactive: Potency [1] | Potency [2] | Potency [3] | Potency [5] | Potency [6] | Potency [13] | Potency [8] | Potency [11]
61.9 µM (active) and inactive: Potency [4]

COP(=S)(OC)Oc1ccc([N+](=O)[O-])cc1
active: Potency [5] 25.2 µM | Potency [9] 8.95 µM and 2.52 µM | Potency [10] 35.6 µM and 12.6 µM | Potency [14] 7.11 µM and 2 µM | Potency [12] 17.8 µM
inactive: Potency [1] | Potency [3] | Potency [4] | Potency [6] | Potency [13] | Potency [11]
68.7 µM (active) and inactive: Potency [2]
inactive and 35.6 µM (active): Potency [7] | Potency [8]

Nc1ccc(-c2ccccc2)cc1
active: Potency [4] 28.1 µM and 30.6 µM | Potency [8] 35.6 µM | Potency [9] 11.6 µM and 11.2 µM | Potency [10] 13 µM and 12.6 µM | Potency [14] 1.83 µM and 6.33 µM | Potency [12] 6.5 µM and 20 µM
inactive: Potency [1] | Potency [3] | Potency [5] | Potency [6] | Potency [7] | Potency [11]
56 µM (active) and inactive: Potency [2]

C=C(C)C(=O)OCC1CO1 (stereo not given)
inactive: Potency [1] | Potency [2] | Potency [15] | Potency [3] | Potency [5] | Potency [6] | Potency [7] | Potency [13] | Potency [8] | Potency [9] | Potency [10] | Potency [14] | Potency [11] | Potency [12]

Oc1ccc(-c2ccccc2)cc1
inactive: Potency [1] | Potency [3] | Potency [5] | Potency [6] | Potency [13] | Potency [11] | Potency [12]
active: Potency [4] 60.3 µM and 54.5 µM | Potency [8] 31.3 µM | Potency [9] 35.1 µM and 35.6 µM | Potency [10] 39.4 µM | Potency [14] 11.1 µM and 11.2 µM
47.9 µM (active) and inactive: Potency [2]

CN(C)C(=O)Nc1ccc(Cl)cc1
inactive: Potency [1] | Potency [2] | Potency [15] | Potency [3] | Potency [5] | Potency [6] | Potency [7] | Potency [13] | Potency [10] | Potency [11] | Potency [12]
active: Potency [8] 9.86 µM | Potency [9] 7.83 µM | Potency [14] 3.93 µM and 3.99 µM

Cc1ccc(OP(=O)(Oc2ccc(C)cc2)Oc2ccc(C)cc2)cc1
967 nM (active) and inactive: Potency [1]
inactive: Potency [15] | Potency [3] | Potency [5] | Potency [6] | Potency [13] | Potency [8]
27.3 µM (active) and inactive: Potency [2]
active: Potency [9] 3.99 µM and 5.03 µM | Potency [10] 7.09 µM and 8.94 µM | Potency [14] 7.09 µM and 7.1 µM | Potency [12] 7.09 µM and 10 µM

Nc1ccc(-c2ccc(N)c(N)c2)cc1N
active: Potency [2] 68.4 µM and 61.1 µM | Potency [3] 48.4 µM | Potency [8] 28.2 µM | Potency [9] 19.9 µM and 3.56 µM | Potency [10] 17.8 µM and 2.83 µM | Potency [14] 35.5 µM | Potency [12] 5.01 µM and 2.83 µM
inactive: Potency [1] | Potency [15] | Potency [11]

CCCCCCCCOC(=O)c1ccccc1C(=O)OCCCCCCCC
68.4 µM (active) and inactive: Potency [4]
50.1 µM (active) and inactive: Potency [9]
active: Potency [10] 14.2 µM
inactive: Potency [1] | Potency [2] | Potency [3] | max activation [16] -0.303% | outcome [17] | outcome [18] | Potency [5] | Potency [6] | Potency [13] | Potency [8] | Potency [11]

S=C1NCCN1
inactive: Potency [1] | Potency [2] | Potency [15] | Potency [3] | Potency [11]

C=CCc1ccc(OC)cc1
5.47 µM (active) and inactive: Potency [8]
inactive: Potency [1] | Potency [2] | Potency [15] | Potency [3] | Potency [5] | Potency [6] | Potency [7] | Potency [9] | Potency [10] | Potency [11]

COc1ccc(C(CN(C)C)C2(O)CCCCC2)cc1 (stereo not given)
inactive: Potency [1] | Potency [2] | Potency [3] | Potency [4] | max activation [16] -0.342% | outcome [17] | outcome [18] | Potency [11]

O=[N+]([O-])c1cccc2ccccc12
active: Potency [14] 3.17 µM and 3.99 µM
inactive: Potency [1] | Potency [2] | Potency [3] | Potency [4] | Potency [5] | Potency [6] | Potency [7] | Potency [13] | Potency [8] | Potency [9] | Potency [10] | Potency [11] | Potency [12]

Nc1ccncc1
inactive: Potency [1] | Potency [2] | Potency [3] | Potency [4] | Potency [5] | Potency [6] | Potency [7] | Potency [13] | Potency [8] | Potency [9] | Potency [11] | Potency [12]

CCCCCCCCC(=O)NCc1ccc(O)c(OC)c1
inactive: Potency [1] | Potency [2] | Potency [15] | Potency [3] | Potency [5] | Potency [6] | Potency [7] | Potency [11]
active: Potency [8] 31.7 µM and 17.4 µM | Potency [9] 4.9 µM | Potency [10] 2.52 µM and 2.45 µM | Potency [14] 31.7 µM and 27.5 µM
